Results on 8 compounds are retold here after PubChem BioAssay (NCI).

This is part of a sample that, as a whole, favours compounds with a hit. Of some 83,000 tested, about 20% had one in any assay.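 Compound tested at a single concentration for 48 hours in 96-well plates; a percent growth value below 10 was scored as active.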 Unmarked numbers belong to inactive results. Calls of active or inactive are those of the source.

Holding throughout (test): NCI-60 one-dose screen, 48 h (100 = growth as untreated, 0 = no growth, -100 = all killed)
Details in all cases: 10 µM unless noted

Assay [1] deals with NCI-H23 lung.
Assay [2] deals with NCI-H226 lung.
In assay [3] the test system is NCI-H322M lung.
The test system of assay [4] is HOP-62 NSCLC.
Assay [5] has as its system NCI-H460 lung.
The subject of assay [6] is HOP-92 NSCLC.
Assay [7] deals with NCI-H522 lung.
In assay [8] the test system is A549/ATCC NSCLC.
Assay [9] relates to 786-0 renal.
In assay [10] the test system is COLO 205 colon.
The test system of assay [11] is DU-145 prostate.
In assay [12] the test system is K-562 leukemia.
Assay [13] deals with MALME-3M melanoma.
For assay [14], the system named is MDA-MB-231 breast.
Assay [15] relates to SF-268 CNS.
The subject of assay [16] is SF-295 CNS.
Assay [17] concerns SF-539 CNS.
The test system of assay [18] is UACC-257 melanoma.
For assay [19], the system named is RXF 393 renal.

`CC(=O)Nc1ccc(-c2cc3c(NCc4ccc(F)cc4)ncnc3s2)cc1`: the growth in assay [1] was 77.5%; in assay [2], 78.4%; in assay [3], 82.7%; in [4], 58%; in assay [5], 77.3%; in [6] it was 76%. Also, the growth in [7] is 56.6%; in assay [8] it was 83.9%; in assay [9], 82.7%; in assay [10] it was 106%; in [11] it was 86.3%; in assay [12], 86.8%. The growth in assay [13] was 59.5%; in assay [14], 83%; in [15], 68%; in assay [16] it was 82.6%; in assay [17], 56.6%; in [18], 86.8%.
Consider `O=C1/C(=C/c2ccc([N+](=O)[O-])cc2)COc2ccc(O)c(O)c21`, for which the growth in assay [1] is 11.1%; in [2], 50.9%; in assay [3], 42.7%; in assay [4], 4.16% (active); in [5] it was -17.2% (active); in assay [6] it was -4.37% (active). In addition, the growth in [7] is -52.7% (active); in assay [8], 34.5%; in assay [9], -60.5% (active); in assay [10] it was 16.3%; in assay [11], -19.1% (active); in [12], 5.31% (active). The growth in [13] is -44.2% (active); in [14], -27.1% (active); in [15], -25.3% (active); in assay [16] it was 83.7%; in assay [17], -91.6% (active); in assay [18], 40.3%.
Regarding `C=C1C(=O)O[C@H]2[C@H]1CC/C(COC(=O)/C=C\C(=O)NCc1ccc(Cn3c(=O)sn(-c4ccc(C#N)cc4)c3=O)cc1)=C\CC[C@@]1(C)O[C@@H]21`, the growth in [1] was -80.4% (active); in [2], -69.5% (active); in assay [3] it was -46.6% (active); in assay [4] it was -37.3% (active); in [5] it was -68.7% (active); in assay [6] it was -65.8% (active). The growth is -47.5% (active) in assay [7]; -21.4% (active) in assay [8]; -75.8% (active) in assay [9]; -55.4% (active) in [10]; -94.4% (active) in assay [11]; -8.61% (active) in [12]. Further, the growth in [13] was -95% (active); in [14] it was -86% (active); in assay [15], -75.2% (active); in assay [16] it was 56.4%; in assay [17] it was -99.3% (active); in assay [18], -68.2% (active).
As to `C=C1C(=O)O[C@H]2[C@H]1CC/C(COC(=O)/C=C\C(=O)NCc1ccc(Cn3c(=O)sn(-c4ccc(Cl)cc4)c3=O)cc1)=C\CC[C@@]1(C)O[C@@H]21`, the growth in assay [1] was -63.6% (active); in assay [2], -58.9% (active); in assay [3] it was -18.5% (active); in assay [4], -34.7% (active); in assay [5], -73.2% (active); in assay [6] it was -66.7% (active). The growth in [7] is -55.9% (active); in assay [8], -43.7% (active); in assay [9], -82.5% (active); in assay [10], -45% (active); in [11] it was -94.7% (active); in assay [12] it was -20.5% (active). The growth is -93.1% (active) in assay [13]; -86.1% (active) in assay [14]; -74.4% (active) in assay [15]; 56.2% in assay [16]; -100% (active) in assay [17]; -64.8% (active) in assay [18].
Consider `COc1cc2oc(-c3cccc(C(=O)Nc4ccc(C#N)cc4)c3)cc(=O)c2c(O)c1OC`, for which the growth in assay [1] is 38.2%; in assay [2], 21.2%; in [3], 72.7%; in [4], -31.8% (active); in assay [5] it was 18.9%; in assay [6] it was 79.2%. The growth in [7] is 61.2%; in [8] it was 37.4%; in assay [9], 70.4%; in assay [10], 39.9%; in [11], 34.2%; in assay [12], 66.4%. In addition, the growth in [13] was 47.7%; in assay [19], 102%; in assay [15], 50%; in [16], 36.8%; in assay [17], 82.4%; in [18], 88.9%.
For `COc1ccc(-n2sc(=O)n(Cc3ccc(COC(=O)C(C)c4ccc(CC(C)C)cc4)cc3)c2=O)cc1` (centres undefined), the growth in assay [1] was 78.1%; in assay [2], 68.2%; in assay [3], 94.9%; in assay [4] it was 66.8%; in [5], 76.4%; in [6], 19.2%. The growth in assay [7] was -32.9% (active); in assay [8], 80.8%; in assay [9], 57.3%; in assay [10], -10.9% (active); in [11], 43.9%; in [12], -11.6% (active). The growth in assay [13] is -49.4% (active); in [14] it was 62.4%; in assay [15], 71.9%; in assay [16] it was 97.2%; in assay [17], 26.8%; in assay [18] it was 54.9%.
For the compound `O=C1/C(=C/c2ccccc2[N+](=O)[O-])COc2ccc(O)c(O)c21`, the growth is -4.09% (active) in assay [1]; -8.66% (active) in assay [2]; 33.3% in [3]; 30.3% in assay [4]; 0.563% (active) in assay [5]; -9.78% (active) in [6]. In addition, the growth in assay [7] is -45.2% (active); in assay [8], 30.8%; in assay [9] it was 10.6%; in assay [10], -32.6% (active); in assay [11], 2.13% (active); in assay [12] it was 4.47% (active). Besides, the growth in assay [13] was -31.6% (active); in assay [14], -16.7% (active); in assay [15] it was 0.467% (active); in assay [16] it was 58.3%; in [17], -69.4% (active); in assay [18], -8.55% (active).
As for `CN(C)CCN1C(=O)c2cccc3c(-c4ccc(-c5nc6c7ccccc7c7ccccc7c6[nH]5)cc4)ccc(c23)C1=O`, the growth in assay [1] is 109%; in assay [2] it was 101%; in assay [3] it was 114%; in assay [4], 106%; in [5], 111%; in assay [6] it was 71.3%. In addition, the growth in assay [7] was 94.2%; in assay [8], 90.4%; in [9], 18.2%; in assay [10], 105%; in [11] it was 102%; in assay [12], 28.5%. The growth in assay [13] is 110%; in assay [14] it was 89.1%; in assay [15], 105%; in assay [16], 105%; in assay [17], 92.7%; in [18], 110%.
